The campaign covered roughly 5,500 compounds. About 2,000 (36%) were called active. Another 18% or so got no clear call; they are omitted. Cut-off read from the data, not from the text of the source: active = normalized growth mostly below about 0.91 (no sharp cut-off); inconclusive = no clear call, values can overlap the other calls; inactive = mostly above about 0.92. The list shows a part of the results.
Experiment: chemical genetic growth profiling, strain panel (AID 1159580);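 note: tested at 20 µM; growth read once vehicle control cultures reached saturation at 30 °C; 1 = growth at the plate median or of vehicle wells; lower values mean less growth of the strain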
Details: growth OD

Measured: normalized growth

CC(C(=O)O)c1ccc(-c2ccccc2)c(F)c1 (configuration not stated)
active: S. cerevisiae deletion strains, locus YJR066W, strain TOR1, hits give low values 0.762 | S. cerevisiae deletion strains, locus YKL068W, hits give low values 0.912 | S. cerevisiae deletion strains, locus YKL085W, strain MDH1 (second series), hits give low values 0.919 | S. cerevisiae deletion strains, locus YKL085W, strain MDH1, hits give low values 0.919 | S. cerevisiae deletion strains, locus YKR001C, strain vps1, hits give low values 0.827 | S. cerevisiae deletion strains, locus YLR113W, strain HOG1, hits give low values 0.62 | S. cerevisiae deletion strains, locus YLR262C, strain YPT6 (second series), hits give low values 0.846 | S. cerevisiae deletion strains, locus YNL183C, strain NPR1, hits give low values 0.783 | S. cerevisiae deletion strains, locus YNL248C, strain rpa49, hits give low values 0.817 | S. cerevisiae deletion strains, locus YNL271C, strain bni1, hits give low values 0.888 | S. cerevisiae deletion strains, locus YNL298W, strain CLA4, hits give low values 0.792 | S. cerevisiae deletion strains, locus YOR231W, strain MKK1, hits give low values 0.732 | S. cerevisiae deletion strains, locus YPL256C, strain CLN2, hits give low values 0.736 | S. cerevisiae deletion strains, locus YPR141C, strain kar3, hits give low values 0.913
inactive: S. cerevisiae deletion strains, locus YJR043C, strain POL32, hits give low values 0.979 | S. cerevisiae deletion strains, locus YJR075W, strain HOC1, hits give low values 0.978 | S. cerevisiae deletion strains, locus YKL009W, strain mrt4, hits give low values 0.899 | S. cerevisiae deletion strains, locus YKL160W, strain elf1, hits give low values 1.03 | S. cerevisiae deletion strains, locus YKR026C, strain gcn3, hits give low values 0.977 | S. cerevisiae deletion strains, locus YKR091W, strain srl3, hits give low values 0.988 | S. cerevisiae deletion strains, locus YLL001W, strain dnm1, hits give low values 1.02 | S. cerevisiae deletion strains, locus YLL026W, hits give low values 0.987 | S. cerevisiae deletion strains, locus YLL041C, strain sdh2, hits give low values 0.97 | S. cerevisiae deletion strains, locus YLR027C, strain aat2, hits give low values 0.976 | S. cerevisiae deletion strains, locus YLR039C, strain RIC1, hits give low values 0.79 | S. cerevisiae deletion strains, locus YLR058C, strain SHM2, hits give low values 0.99 | S. cerevisiae deletion strains, locus YLR102C, strain apc9, hits give low values 0.954 | S. cerevisiae deletion strains, locus YLR221C, strain rsa3, hits give low values 1 | S. cerevisiae deletion strains, locus YLR258W, strain gsy2, hits give low values 0.983 | S. cerevisiae deletion strains, locus YLR262C, strain YPT6, hits give low values 0.773 | S. cerevisiae deletion strains, locus YLR268W, strain sec22, hits give low values 0.955 | S. cerevisiae deletion strains, locus YLR320W, strain mms22, hits give low values 1.05 | S. cerevisiae deletion strains, locus YLR330W, strain CHS5, hits give low values 0.969 | S. cerevisiae deletion strains, locus YLR342W, strain FKS1 (second series), hits give low values 0.936 | S. cerevisiae deletion strains, locus YLR342W, strain FKS1, hits give low values 0.984 | S. cerevisiae deletion strains, locus YLR357W, strain rsc2, hits give low values 1.01 | S. cerevisiae deletion strains, locus YLR370C, strain arc18, hits give low values 0.989 | S. cerevisiae deletion strains, locus YLR371W, strain rom2, hits give low values 0.996 | S. cerevisiae deletion strains, locus YLR384C, strain iki3, hits give low values 1.01 | S. cerevisiae deletion strains, locus YLR418C, strain cdc73, hits give low values 1.01 | S. cerevisiae deletion strains, locus YML016C, strain PPZ1, hits give low values 0.981 | S. cerevisiae deletion strains, locus YML032C, strain rad52, hits give low values 0.951 | S. cerevisiae deletion strains, locus YML120C, strain ndi1, hits give low values 0.996 | S. cerevisiae deletion strains, locus YML124C, strain tub3, hits give low values 0.96 | S. cerevisiae deletion strains, locus YMR058W, strain fet3, hits give low values 0.994 | S. cerevisiae deletion strains, locus YMR078C, strain ctf18, hits give low values 0.94 | S. cerevisiae deletion strains, locus YMR125W, strain sto1, hits give low values 1 | S. cerevisiae deletion strains, locus YMR129W, hits give low values 0.968 | S. cerevisiae deletion strains, locus YMR205C, strain PFK2, hits give low values 1.03 | S. cerevisiae deletion strains, locus YMR223W, strain ubp8, hits give low values 1.02 | S. cerevisiae deletion strains, locus YMR231W, strain pep5, hits give low values 0.969 | S. cerevisiae deletion strains, locus YMR307W, strain GAS1, hits give low values 0.938 | S. cerevisiae deletion strains, locus YNL067W, strain RPL9B, hits give low values 0.974 | S. cerevisiae deletion strains, locus YNL071W, strain lat1, hits give low values 0.985 | S. cerevisiae deletion strains, locus YNL209W, strain ssb2, hits give low values 1.01 | S. cerevisiae deletion strains, locus YNL233W, strain BNI4, hits give low values 0.991 | S. cerevisiae deletion strains, locus YNL250W, strain rad50, hits give low values 0.908 | S. cerevisiae deletion strains, locus YNL307C, strain MCK1, hits give low values 0.947 | S. cerevisiae deletion strains, locus YNL322C, strain KRE1 (second series), hits give low values 0.964 | S. cerevisiae deletion strains, locus YNL322C, strain KRE1, hits give low values 0.975 | S. cerevisiae deletion strains, locus YNR049C, strain mso1, hits give low values 0.981 | S. cerevisiae deletion strains, locus YNR052C, strain pop2, hits give low values 0.952 | S. cerevisiae deletion strains, locus YOL012C, strain htz1 1.06 | S. cerevisiae deletion strains, locus YOL147C, strain pex11, hits give low values 0.969 | S. cerevisiae deletion strains, locus YOR001W, strain rrp6, hits give low values 0.95 | S. cerevisiae deletion strains, locus YOR061W, strain CKA2, hits give low values 0.973 | S. cerevisiae deletion strains, locus YOR069W, strain VPS5, hits give low values 0.994 | S. cerevisiae deletion strains, locus YOR070C, strain gyp1, hits give low values 1 | S. cerevisiae deletion strains, locus YOR080W, strain dia2, hits give low values 1.01 | S. cerevisiae deletion strains, locus YOR083W, strain WHI5, hits give low values 1.03 | S. cerevisiae deletion strains, locus YOR106W, strain vam3, hits give low values 0.994 | S. cerevisiae deletion strains, locus YOR136W, strain idh2, hits give low values 0.989 | S. cerevisiae deletion strains, locus YOR144C, strain elg1, hits give low values 0.965 | S. cerevisiae deletion strains, locus YOR184W, strain ser1, hits give low values 0.972 | S. cerevisiae deletion strains, locus YOR265W, strain rbl2, hits give low values 1 | S. cerevisiae deletion strains, locus YOR270C, strain vph1, hits give low values 1.05 | S. cerevisiae deletion strains, locus YOR290C, strain snf2, hits give low values 0.97 | S. cerevisiae deletion strains, locus YOR316C, strain cot1, hits give low values 0.965 | S. cerevisiae deletion strains, locus YPL051W, strain arl3, hits give low values 0.981 | S. cerevisiae deletion strains, locus YPL078C, strain atp4, hits give low values 1 | S. cerevisiae deletion strains, locus YPL106C, strain sse1, hits give low values 1.05 | S. cerevisiae deletion strains, locus YPL240C, strain hsp82, hits give low values 0.985 | S. cerevisiae deletion strains, locus YPR119W, strain clb2, hits give low values 0.95 | S. cerevisiae deletion strains, locus YPR163C, strain tif3, hits give low values 0.957 | S. cerevisiae deletion strains, locus YPR167C, strain met16, hits give low values 0.962 | S. cerevisiae deletion strains, strain wtn01, hits give low values 0.971 | S. cerevisiae strains, strain wild type, hits give low values 0.968
